# Screen size: about 420,000 compounds; about 50,000 (12%) were called active. Roughly 26% stayed inconclusive and do not appear here. The call rests on the fitted dose curve; in most records, active means well fitted inhibition curve with a large enough effect; inconclusive means small, poorly fitted or top-dose-only effect; inactive means flat fitted curve, though single readings scatter. Shown is part of a subset that was picked to be rich in actives. Entries that show only a call come without a potency.
# Experiment: qHTS for Inhibitors of human tyrosyl-DNA phosphodiesterase 1 (TDP1): qHTS in cells in presence of CPT; further: nearly all actives have a fitted effect of over 55% in size
# Conditions: chicken DT40 Tdp1-/-;hTDP1 cells + 20 nM CPT, ATP luminescence, 48 h; series mostly up to 46.2 µM
# Summary of the method: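 Chicken DT40 Tdp1-/- cells complemented with human TDP1, 400 cells/well, exposed to compounds plus 20 nM camptothecin for at least 48 h at 37 C; viability read as ATP content by CellTiter-Glo luminescence.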
# Potency means the concentration at half of the fitted maximal effect.
Structure (SMILES),Potency,"activity change, negative = growth inhibition"
Cc1cc(NC(C)C)n2c(nc3ccccc32)c1C#N,inactive,–
CN(C)C(=O)c1ccc2c(c1)C1C3CCC(C3)C1C(c1ccccc1)N2 (stereo not drawn),16.4 µM (active),–
Cc1onc(C(=O)Nc2ccc3c(c2)OCO3)c1[N+](=O)[O-],inactive,–
Cn1cccc1C(=O)N1CCc2ccccc2C1,inactive,–
Cc1ccsc1C(=O)OCC(=O)Nc1cccc(F)c1,inactive,–
Cc1nn2c(=O)cc(COC(=O)c3cccc(NC(=O)COc4ccccc4Cl)c3)nc2s1,inactive,–
COC(=O)CCNc1ccc2c(c1)OCCO2,inactive,–
O=C(CNC(=O)c1ccc2ccccc2c1)Nc1ncccc1O,inactive,–
Cc1ccccc1C#CC1=CC(=O)CC(C)(C)C1,20.6 µM (active),–
CC(C)COc1ccc(C(=O)OCC(=O)NCCC2=CCCCC2)cc1,inactive,–
CCOc1ccc(CNC(=O)C2CCCN(c3nnc(C)c4c(C)n(-c5ccccc5)nc34)C2)cc1 (stereo not drawn),13 µM (active),–
Cc1oc2ccc(O)c(CN3CCC(C)CC3)c2c1C(=O)Nc1ccccc1,14.6 µM (active),–
Clc1cccc[n+]1CCCC[n+]1ccccc1Cl,inactive,–
CCN(c1ccccc1)S(=O)(=O)c1ccc(NC(=O)C(C)(C)C)cc1,inactive,–
Cc1cc2nc3n(c2cc1C)CC1CC(C(=O)NCCC(C)C)N(C)C31 (stereo not drawn),inactive,–
COc1cc(Cl)c(NC(=O)CC(C)S(=O)(=O)c2cc3c(cc2C)NC(=O)CO3)c(OC)c1 (stereo not drawn),inactive,–
Cc1cn(C2OC[C@@H](O)[C@@H]2CO)c(=O)[nH]c1=O (stereo partly drawn),inactive,–
COc1ccc(/C=C/c2nnc(NC(=O)C(C)C)s2)cc1,inactive,–
COc1ccc2[nH]cc(CCNc3ncnc4ccc(-c5ccc(C(=O)N(C)C)cc5)cc34)c2c1,20.6 µM (active),–
NCCCCC(C(=O)O)N(C(=O)OCc1ccccc1)C(=O)OCc1ccccc1 (stereo not drawn),inactive,–
COc1ccc(C(=O)COC(=O)CNC(=O)c2cccs2)cc1Br,inactive,–
COc1ccccc1C(=O)N(C1=NC(C)CS1)c1ccc(Cl)cc1 (stereo not drawn),inactive,–
COC(=O)c1ccc(CSc2nncn2N)cc1,inactive,–
COc1ccccc1CNC(=O)C(=O)NCC(c1cccs1)S(=O)(=O)c1cccs1 (stereo not drawn),inactive,–
CC(C)CNC(=O)C(=O)NCC(c1ccc2c(c1)OCO2)N1CCOCC1 (stereo not drawn),inactive,–

Structure (SMILES),Potency,"activity change, negative = growth inhibition"
COC(=O)c1ccc(NS(=O)(=O)c2cc3c4c(c2)C(C)C(=O)N4CCC3)cc1 (stereo not drawn),inactive,–
CN=C(NC#N)NCCSCc1nc[nH]c1C,inactive,–
COCC1CCCCN1C(=O)c1cc(COc2ccc(C)c(C)c2)on1 (stereo not drawn),20.6 µM (active),–
COc1cccc(OCCn2c(-c3ccc(Br)cc3)nc3ccccc3c2=O)c1,inactive,–
COc1ccc(CN2CCCC(CNC(=O)c3ccc(F)cc3)C2)cc1OC (stereo not drawn),inactive,–
Cc1ccc(Oc2nc3ccccc3n3c(C)nnc23)cc1,inactive,–
Cc1ccc(NC(=S)NC(NC(=O)Cc2cccc3ccccc23)C(Cl)(Cl)Cl)cc1 (stereo not drawn),inactive,–
COc1cc([N+](=O)[O-])cc([N+](=O)[O-])c1NC(=O)N1CCOCC1,inactive,–
COc1cc(C)c(C)cc1S(=O)(=O)N1CCCc2ccccc21,16.4 µM (active),–
COc1cc(/C=C/CNC[C@H]2O[C@@H](n3cnc(C(N)=O)n3)[C@H](O)[C@@H]2O)ccc1O,inactive,–
COC(=O)c1sccc1NC(=S)Nc1ccc(C)cc1,inactive,–
COc1ccc(C(=O)N/N=C2\CCS(=O)(=O)c3ccc(F)cc32)cc1OC,18.4 µM (active),–
Oc1cccc2ccc(/C=C/c3ccc(Br)s3)nc12,inactive,–
C=CCNC(=S)N1CCN(CCN=Cc2c(C)[nH]n(-c3ccc([N+](=O)[O-])cc3)c2=O)CC1,inactive,–
COc1cc(/C=C2/C(=O)ON=C2C)ccc1OCc1ccccc1F,11.6 µM (active),–
O=C(Nc1ccc2c(c1)[C@@H]1C[C@@H](CC(=O)N3CCCCC3)O[C@@H](CO)[C@@H]1O2)NC1CCCCC1,inactive,–
Cc1cccc(C(=O)NCC(=O)OCC(=O)N(C)CC(=O)Nc2ccccc2Cl)c1,inactive,–
O=c1oc2ccccc2c(NC2CCCCC2)c1NS(=O)(=O)c1ccc(Cl)cc1,inactive,–
CCCn1c(=N)n(CC(O)COc2ccccc2OC)c2ccccc21 (stereo not drawn),11.6 µM (active),–
COc1ccc(/C=C/C(=O)Nc2ccc(C34CC5CC(CC(O)(C5)C3)C4)cc2)cc1OC,2.31 µM (active),–
O=C(O)c1ccc(Cn2c(=S)[nH]c3cc(Cl)ccc3c2=O)cc1,inactive,–
OCC(O)CN(c1ccccc1)c1ccccc1 (stereo not drawn),inactive,–
O=C(CCNS(=O)(=O)c1ccc(Br)s1)NCc1ccccc1Cl,inactive,–
Cc1cccc(CCNC(=O)Cn2ncc3c([nH]c4ccc(C)cc43)c2=O)c1,inactive,–
O=C(c1cccc(Br)c1)N1CCN(Cc2cc(=O)n3nc(-c4ccccc4)sc3n2)CC1,inactive,–

Structure (SMILES),Potency,"activity change, negative = growth inhibition"
COc1cc(CNCc2cccs2)cc(Br)c1OC,inactive,–
NC(=O)c1ccc(N2CCCC2)nc1,inactive,–
Cc1ccc(Cn2cc(C(=O)NN)c(=O)c3ccc(F)cc32)cc1,inactive,–
COCCCNC(=O)C1CCN(c2ccc(N3CCOCC3)nn2)CC1,inactive,–
COc1ccc(NC(=O)c2ccco2)cc1NC(=O)c1ccc(C#N)cc1F,inactive,–
Cc1cc(Br)ccc1NC(=S)NC1CCCC1,inactive,–
CC(C)NC(=O)C(c1ccc(F)cc1)N(C(=O)CCC(=O)Nc1ccccn1)c1ccccc1F (stereo not drawn),inactive,–
O=C(NCc1ccc2c(c1)OCO2)c1cc(F)c(F)cc1Cl,inactive,–
CCC1S/C(=N/N=C/c2ccco2)NC1=O (stereo not drawn),inactive,–
O=C(NNC(=S)Nc1ccc(Br)cc1Cl)c1ccco1,inactive,–
O=C(Nc1ccc(Cl)c(C(F)(F)F)c1)C1Cc2c(-c3ccccc3Oc3ccccc3)ccnc2O1 (stereo not drawn),18.4 µM (active),–
Cc1nc2ccc(C(=O)N3CCN(c4ccccc4)CC3)cc2s1,inactive,–
Cn1c(-c2ccc(C(F)(F)F)cc2)cc2onc(-c3ccccc3)c2c1=O,inactive,–
CCOC(=O)c1cccc(NC(=O)CCc2nnc3ccc(N4CCOCC4)nn23)c1,inactive,–
CC1=NN(C(=O)Cc2ccc(C)cc2)C(O)(c2cccnc2)C1 (stereo not drawn),inactive,–
COc1cccc(C(=O)Nc2cc3c(cc2Br)OCCCO3)c1,inactive,–
COc1ccc(C(=O)Nc2ccc(C(=O)NCC3CCCO3)cc2)c(OC)c1OC (stereo not drawn),inactive,–
Cc1cc(C(=O)O)ccc1[N+](=O)[O-],inactive,–
O=[N+]([O-])c1ccccc1SNc1ccccn1,20.6 µM (active),–
N#C/C(=C\c1cccc(F)c1)c1nc(-c2cc3c(ccc4ccccc43)oc2=O)cs1,inactive,–
CC(=O)Oc1ccc(-c2nc3c(C)cccc3c(=O)o2)cc1,inactive,–
COc1ccccc1CNC(=O)COc1ccc(C)nc1[N+](=O)[O-],inactive,–
CC(=O)Nc1c(C)nn(-c2ccccc2)c1N1CCC(C(=O)Nc2cc(Cl)ccc2C)CC1,inactive,–
CCCCN(CC)C(=O)C1CCCN(S(=O)(=O)c2cccc3nsnc23)C1 (stereo not drawn),25.9 µM (active),–
CCOc1c(Br)cc(/C=C2\C(=O)N(CCC#N)N=C2C)cc1OC,20.6 µM (active),–

Structure (SMILES),Potency,"activity change, negative = growth inhibition"
COc1ccc(NS(=O)(=O)c2ccc(F)cc2F)cn1,inactive,–
COc1ccc(N=C(C)c2sc3ccccc3c2O)cc1,inactive,–
S=C(Cc1ccc(Cl)cc1)N1CCOCC1,inactive,–
O=C1Nc2ccc([N+](=O)[O-])cc2C1=Nc1cccc(CO)c1,16.4 µM (active),–
Cc1cc(-c2ccc(C)c(S(=O)(=O)NC(C)Cc3ccco3)c2)on1 (stereo not drawn),inactive,–
COc1cc(/C=N/Nc2nn3cnnc3c3ccccc23)cc(OC)c1OC,10.3 µM (active),–
O=C(CC1Oc2ccccc2NC1=O)NCc1ccc(F)cc1 (stereo not drawn),inactive,–
CC(C)OC(=O)c1c(NC(=O)c2ccco2)sc2c1CCCC2,inactive,–
CCn1cc(C(=O)N[C@@H](C)C(=O)NCCO)c(=O)c2cc3c(cc21)OCO3,inactive,–
COc1cc2cc(C(=O)N/N=C/c3cccc(OC)c3OC)[nH]c2cc1OC,inactive,–
Nc1ncnc2c1ncn2[C@@H]1O[C@H](C(=O)NCC(F)(F)F)[C@@H](O)[C@H]1O,inactive,–
COc1cc(N2C(=O)c3ccccc3C2=O)c(Cl)cc1C(=O)OCC(=O)N1CCOCC1,inactive,–
CCOc1ccc(S(=O)(=O)NCC2CCCO2)cc1 (stereo not drawn),inactive,–
Cc1cc(C)nc(Nc2cc([N+](=O)[O-])ccc2C)n1,inactive,–
O=c1c(-c2ccccc2)coc2c(CN3CCOCC3)c(O)ccc12,inactive,–
CCC(C)(C)n1nnnc1C(c1ccc(OC)c(OC)c1)N1CCN(C(=O)c2ccco2)CC1 (stereo not drawn),inactive,–
Cc1cc2c(C)nc(N/N=C/c3ccccc3)nc2o1,inactive,–
CCCn1cc(S(=O)(=O)c2ccc(C)cc2)c(=O)c2cc(OCC)ccc21,inactive,–
CCOc1ccc(-c2noc(CCC(=O)NC3CCCC3)n2)cc1OC,inactive,–
O=C(CCN1Cc2ccccc2OC(c2ccccc2)C1)N[C@@H]1CS(=O)(=O)C[C@H]1O (stereo partly drawn),–,2.04% [at 9.04 µM] (inactive)
CC(=O)N1CCCc2cc(S(=O)(=O)N3CCCC(C(=O)NCc4ccc(Cl)cc4)C3)ccc21 (stereo not drawn),18.4 µM (active),–
CN1CCC[C@@H]1CCO[C@](C)(c1ccccc1)c1ccc(Cl)cc1,21.1 µM (active),–
Cc1ccc(S(=O)(=O)NC(C(=O)N2CCOCCOCCOCCOCC2)c2ccccc2)cc1 (stereo not drawn),inactive,–
